Test results taken from PubChem BioAssay AID493168 (National Center for Advancing Translational Sciences (NCATS), 2011).
Records with an inconclusive call do not appear. Activity calls are given as the source filed them. Calls come from the whole dose curve; as a rule, active = well fitted inhibition curve with a large enough effect; inconclusive = small, poorly fitted or top-dose-only effect, or effect the other way; inactive = flat fitted curve, though single readings scatter.

molecular target: Ubiquitin carboxyl-terminal hydrolase 2 (Homo sapiens) (UniProt O75604); assay: Confirmation Assay for Inhibitors of Ubiquitin-specific Protease USP2a Using CHOP2 as the Reporter; details: USP2 core, Ub-CHOP2 coupled reporter fluorescence; series mostly up to 38.3 µM; activity change, negative = inhibition: at the top concentration; note: nearly all actives have a fitted effect of over 55% in size;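 for activity change, negative = inhibition: plate controls were DMSO wells for no effect and full inhibition by NEM control for full effect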
Sequence (O75604 whole entry, looked up): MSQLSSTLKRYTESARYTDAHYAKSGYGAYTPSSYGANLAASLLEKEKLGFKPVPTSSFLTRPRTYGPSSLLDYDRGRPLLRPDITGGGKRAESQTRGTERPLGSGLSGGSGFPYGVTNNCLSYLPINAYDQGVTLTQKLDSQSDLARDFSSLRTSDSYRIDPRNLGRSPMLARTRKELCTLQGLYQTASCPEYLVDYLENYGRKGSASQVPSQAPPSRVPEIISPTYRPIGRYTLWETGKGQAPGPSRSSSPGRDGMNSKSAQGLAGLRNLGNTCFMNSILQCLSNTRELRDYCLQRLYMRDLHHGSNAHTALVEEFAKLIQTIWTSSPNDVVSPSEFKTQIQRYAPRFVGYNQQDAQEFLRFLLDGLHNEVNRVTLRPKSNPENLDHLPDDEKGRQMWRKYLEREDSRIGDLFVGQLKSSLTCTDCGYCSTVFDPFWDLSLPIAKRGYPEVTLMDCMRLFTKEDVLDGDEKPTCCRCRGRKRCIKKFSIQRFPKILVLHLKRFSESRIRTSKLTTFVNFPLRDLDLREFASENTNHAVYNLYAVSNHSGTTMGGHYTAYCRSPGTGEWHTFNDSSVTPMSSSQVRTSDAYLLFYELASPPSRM
Text: NIH Molecular Libraries Probe Centers Network [MLPCN] NIH Chemical Genomics Center [NCGC] MLSCN Grant: XO1-MH079852-01 PI Name: Nicholson, Ben. Progenra Inc, Malvern, PA NCGC Assay Overview: Homeostasis of cellular proteins is maintained through a combination of synthesis and degradation. The pathway that accounts for the majority of protein degradation is the ubiquitin-proteasomal pathway. Ubiquitin (Ub) is highly conserved in all cells and the generation of a multi-Ub chain typically targets proteins for degradation by the proteasome. However, ubiquitination is highly reversible and dynamic. Deubiquitination, the reverse process, is catalyzed through the action of enzymes referred to as isopeptidases or deubiquitinating enzymes (DUBs). This group of enzymes is collectively responsible for maintaining adequate pools of free ubiquitin and regulating the ubiquitination status of cellular proteins. The class of DUBs referred to as the ubiquitin-specific proteases (USP) family functions endoproteolytically to cleave Ub chains from a wide range of protein substrates. USP2a deubiquitinates fatty acid synthase (FASN) which has recently been identified as an emerging oncology target. To identify inhibitors of USP2a a cell-free assay was employed. […] The reporter enzyme chosen is an […] called CHOP2, which is activated when the Ub is cleaved by USP2. The free and now activated reporter can subsequently act on its reporter substrate. Thus, this coupled assay gives a fluorescent read-out at excitation/emission wavelengths of 485/531. The assay was developed by Progenra, Inc. and has been licensed for sale by LifeSensors, Inc. as Ub-CHOP2-Reporter-Kit (#PR1101).
NCGC Assay Protocol Summary: The assay buffer, prepared fresh at the day of the assay, contains 20mM Tris-HCl pH 8.0, 2mM CaCl2, 2mM beta-Mercaptoethanol, 0.05% CHAPS. 3ul of 20nM (10nM final) USP2 core, which is stored on ice, is dispensed into a medium-binding black solid Kalypsys 1,536 well plate using the Kalypsys dispenser. The assay plate is then pinned with 23nL compound with the Kalypsys pintool in columns 5-48. The controls are pinned as follows: column 1 two-fold dilutions of 2M NEM in duplicate; column 2 2M NEM (final concentration 38.2mM); column 3&4 DMSO. The assay plate is incubated at RT for 30min. Subsequently, 1.5uL of 100nM (25nM final) Ub-CHOP2 and 1.5uL of 100nM (25nM final) Reporter Substrate (both stored on ice and protected from light) were dispensed into the plate using the Kalypsys dispenser. Plates were read after 60min RT incubation on a ViewLux (Perkin Elmer) plate reader using the following wavelengths Ex 485nm /Em 531nm. Data were normalized to the to AC100 inhibition (NEM). Concentration-response curves were fitted to the normalized data and the concentration-response curves were then classified based on curve quality (r2), response magnitude and degree of measured activity. The time zero reading was used to flag fluorescence artifacts. Keywords: ubiquitination, deubiquitination, proteases, profluorescent, MLSMR, MLPCN, NIH Roadmap, qHTS, NCGC
Potency is the fitted concentration of half-maximal effect.

Activity change, negative = inhibition, inactive:
CC(C)(C)[C@H]1COC(=O)[C@@H](Cc2ccc(F)cc2)C/C=C\C[C@@H](CC(=O)N[C@H](CO)Cc2ccccc2)C(=O)N1 2.33%
Cc1ccc(N2CN=c3s/c(=C\c4cccnc4)c(=O)n3C2)cc1 -4.44%
N#CCC(=O)Nc1ccc(C(=O)OCC(=O)NCc2ccc3c(c2)OCO3)cc1 -14%
Cc1cc(-c2csc(NC(=O)c3ccc(=O)[nH]c3)n2)c(C)n1Cc1ccccc1 -3.97%
CCOc1ccccc1N1C(=O)CC(Nc2ccc(N3CCOCC3)cc2)C1=O (stereo not given) -2.19%
Cc1ccccc1N=C1NC(=O)CS1 4.13%
Cc1ccc(-c2c(C)n([O-])c3c([n+]2=O)CCC3)o1 2.64%
CC1CC(C)CN(C(=O)CSc2nnc(-c3ccc(Cl)cc3)o2)C1 (stereo not given) -4.82%
O=C(C1CCCN(S(=O)(=O)c2cccc3cccnc23)C1)N1CCN(c2ccccc2F)CC1 (stereo not given) -4.76%
COc1ccc2[nH]c(=O)c(CN(C)C(=O)C3CCCCC3)cc2c1 -0.262%
COc1ccc(CNS(=O)(=O)c2ccc(S(=O)(=O)N3CCCCC3)cc2)cc1 -0.642%
CNS(=O)(=O)c1cccc(C(=O)OCC(=O)c2cc(C)n(-c3ccc4c(c3)OCO4)c2C)c1 -4.53%
CCOc1ccc2[nH]c(=O)c(CN(CCc3ccccc3)C(=O)c3cnccn3)cc2c1 -3.4%
Cc1ccc(C(=O)NCc2ccc3c(c2)OCO3)cc1N1CCCC1=O -2.42%
CCOc1cc(N2CCOCC2)c(OCC)cc1NC(=O)Cc1cn2ccsc2n1 -2.39%
COc1ccc(CCNC(=O)COC(=O)CNS(=O)(=O)c2ccc(SC)c([N+](=O)[O-])c2)cc1 2.08%
CC(C)C(=O)Nc1ccc(C(=O)N2CCCCCC2)cc1 -1.8%
COc1ccc(S(=O)(=O)NCCSCc2ccco2)cc1OC -14.5%
O=C(Oc1ccccc1C(=O)Nc1ccccc1)c1ccccc1Br 1.52%
COc1ccc(CC(=O)c2ccccc2C(=O)O)cc1 2.55%
Cc1ccc(NS(=O)(=O)c2cccc(C(=O)OCC(=O)NCc3ccco3)c2)cc1 -4.99%
O=C(NCCOC(=O)c1ccccc1C(=O)OCCNC(=O)c1cccnc1)c1cccnc1 -4%
CCOC(=O)N1CCN(C(=O)CN(c2ccc(Oc3ccccc3)cc2)S(C)(=O)=O)CC1 -1.27%
CCO[C@H]1OC(C(=O)N2CCCCCCC2)=C[C@@H](c2ccc(C(F)(F)F)cc2)[C@@H]1CCCO 2.48%
CC(C)Oc1ccc(C(=O)Nc2ccc(N3CCCC3)cc2)cc1 -1.01%
COCCCNCCCOc1ccc(C)cc1Br -2.1%
COCCCNC(=O)C1CCN(c2nc(C)cc(C)n2)CC1 1.61%
O=C1NC[C@@H](c2ccccc2)OC(=O)[C@@H](Cc2ccc(F)cc2)CC/C=C/C[C@@H]1CC(=O)N(CCO)Cc1ccccc1 1.12%
CC1CCN(c2ccc3c(c2)S(=O)(=O)c2cccc(C(=O)NC4CC4)c2C3=O)CC1 -1.28%
O=C1c2ccccc2CCC12N=NCC2c1ccc(Br)cc1 (stereo not given) -1.61%
CN(C)c1ccc(-c2ccccc2)nn1 0.568%
CCC(C(=O)Nc1nnc(-c2ccco2)s1)c1ccccc1 (stereo not given) 2.92%
Cc1cc(C(=O)Nc2ccccc2N2CCOCC2)c2ccccc2n1 1.25%
CN1CCN(CCC(=O)N/N=C/c2cc([N+](=O)[O-])ccc2O)CC1 -3.37%
CSc1ncccc1C(=O)OCC(=O)N1CCOCC1 -1.33%

Potency, active:
COc1ccc(NC(=O)c2cc(-c3ccco3)nc3ccccc23)cc1S(=O)(=O)N1CCOCC1 18.5 µM
Cn1c(=O)c(C(=O)Nc2ccccc2S(N)(=O)=O)c(O)c2ccccc21 14.7 µM
O=C(CCN1C(=O)/C(=C\c2ccco2)SC1=S)Nc1ccc(C(=O)O)c(O)c1 13.1 µM
CCCCCCCCCCCCCCCC[N+](C)(C)CCN(Cc1ccc(OC)cc1)c1ncccn1 11.7 µM
O=C(Nc1nc(-c2ccco2)c(-c2ccco2)s1)C1CC(=O)N(c2ccc3c(c2)OCCO3)C1 (stereo not given) 10.4 µM
